Screening results: PubChem BioAssay, National Center for Advancing Translational Sciences (NCATS)
A selection: hits, their analogues and other compounds. The true share with any hit is near 14%.
LmPK inh: blocks Leishmania mexicana pyruvate kinase activity; 290,000 compounds, 0.37% hits; purified LmPK, Kinase-Glo ATP luminescence, 1 h; Q27686; AID 1721; Potency, µM (series often up to 57.5 µM), usual class: inhibitors
Target sequence (Q27686 whole entry, looked up): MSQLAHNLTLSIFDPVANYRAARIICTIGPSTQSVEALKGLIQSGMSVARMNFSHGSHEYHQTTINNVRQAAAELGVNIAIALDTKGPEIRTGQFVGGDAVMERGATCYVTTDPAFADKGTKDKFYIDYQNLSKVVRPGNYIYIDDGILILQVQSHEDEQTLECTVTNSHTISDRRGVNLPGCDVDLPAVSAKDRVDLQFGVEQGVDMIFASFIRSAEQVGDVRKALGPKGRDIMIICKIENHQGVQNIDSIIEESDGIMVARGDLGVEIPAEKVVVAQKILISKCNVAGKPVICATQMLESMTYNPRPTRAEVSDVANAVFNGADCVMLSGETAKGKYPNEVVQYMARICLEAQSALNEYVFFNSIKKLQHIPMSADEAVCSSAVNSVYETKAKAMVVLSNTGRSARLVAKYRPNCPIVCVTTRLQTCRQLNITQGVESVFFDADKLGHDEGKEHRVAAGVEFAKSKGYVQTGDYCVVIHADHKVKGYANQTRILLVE
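In 50 mM imidazole pH 7.2 with 7 mM MgCl2, LmPK (0.1 nM) turned over PEP (0.5 mM) and ADP (0.1 mM) for 1 h at room temperature. Luciferase read-out of ATP.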
CHX counter: counter-screen for Shiga toxin inhibitors: cycloheximide protein synthesis inhibition. 300,000 compounds, 12% hits. max response, %. cell reporter, cycloheximide protein synthesis inhibition counterscreen; in the data active means max response mostly above about 13%, no sharp cut-off; inactive means mostly below about 14%; further: read at 38.3 µM for the half of the compounds with a filed dose
Shiga inhibitor: inhibitors of Shiga toxin in Vero cells. Vero cells, Shiga toxin protein synthesis inhibition reporter. inhibition, % at 38.7 µM. 290,000 compounds, 9.2% hits. AID 2315; in the data active means inhibition mostly above about 28%, no sharp cut-off; inactive means mostly below about 43%
NS1 function inh: blocks influenza NS1 protein function | Potency, µM (highest dose often 46.1 µM) | 270,000 compounds, 0.4% hits | AID 2326; calls by dose curve; further: actives are rising curves; nearly all actives have a fitted effect of over 50% in size
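Growth recovery, yeast-based: influenza A NS1 expressed in S. cerevisiae causes slow growth, and suppressors are detected by OD600. The parent strain without NS1 is used as positive control.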
FBPA Giardia inh: inhibitors of Giardia lamblia fructose-1,6-bisphosphate aldolase. purified Giardia FBPA. AID 2451. Potency, µM (doses to about 59.6 µM), actives largely listed as inhibitors. 290,000 compounds, 0.71% hits; further: nearly all actives have a fitted effect of over 55% in size
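Giardia FBPA (40 nM reagent) was preincubated 10 min at RT with compound (up to 57.5 uM final), then substrate plus GAPDH/TPI/NAD/arsenate coupling system with diaphorase/resazurin was added; resorufin fluorescence (525/598 nm) was read after 20 min.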
A number is an active result; 0 = inactive; ? = inconclusive; - = no result shown; + = active, no number; [ ] = another dose, or the depositor's remark. Unless noted, the call rests on the fitted dose curve; in most records, active means well fitted curve in the direction sought with a large enough effect; inconclusive means small, poorly fitted or top-dose-only effect, or another doubt; inactive means no such curve, though single readings can be large; an effect the other way counts as inactive or inconclusive.

SMILES	LmPK inh	CHX counter	Shiga inhibitor	NS1 function inh	FBPA Giardia inh
CCc1ccc(Nc2n[n+](C)c(-c3ccc(C(=O)O)cc3)s2)cc1	0	0	0	0	0
CN(C(=O)c1cc(-c2ccccc2)on1)C1CCCCC1	0	36.6	72.9	0	0
CN(C)C(=S)c1ccc(N(C)C)cc1	0	0	0	0	0
O=C(Oc1ccccc1)N1CCC2(CC1)CN(c1ccccc1)C2	-	-	-	-	0
CN(C)C(=O)c1cc(C(=O)c2ccccc2)c[nH]1	0	18	0	0	0
CCOc1ccccc1N(CC(=O)N(C)Cc1ccccc1)S(=O)(=O)c1ccccc1	0	0	58	0	-
O=C1C(=O)N(c2ccccn2)C(c2cccc(F)c2)/C1=C(/O)c1ccccc1 (stereo unspecified)	0	0	0	0	0
Cc1cc(=O)oc(C)c1C(=O)NC1CCCCCCC1	0	0	0	-	0
Oc1ccc(-c2cccc(-c3ccc(O)cc3)n2)cc1	0	39	67	0	0
COc1ccc(CN=C2Nc3ccccc3CS2)cc1	?	30	0	0	0
CCOC(=O)c1c(C)[nH]c(C(=O)Nc2ccc3c(c2)OCO3)c1C	0	41	53	0	0
CCOc1ccc(Nc2oc(-c3cccs3)nc2C#N)cc1	0	0	0	0	0
O=C(Nc1cccc2ccccc12)c1ccc(OC(=S)N2CCOCC2)cc1	0	55	103	0	0
CC12CCC(C(=Nc3ccc(N=C4C(=O)C5(C)CCC4C5(C)C)cc3)C1=O)C2(C)C	0	0	0	0	0
COC(=O)CC1c2ccccc2C=C(C2CC2)N1C(=O)OC (stereo unspecified)	0[11.5 µM]	-	-	-	0
Cc1ccc(C(=O)Nc2nc3ccccc3c(=O)s2)cc1	0	43	101	0	?
O=C(N/N=C/c1cc([N+](=O)[O-])ccc1O)c1ccc2c(c1)OCCO2	0	18	0	0	?
Cc1noc(C)c1-c1ccc2ncnc(NCc3ccccc3C(F)(F)F)c2c1	-	0	0	-	0
Cc1cc(OCC(=O)Nc2ccccc2C(N)=O)c2c(C)cc(=O)oc2c1	0	0	0	0	0
COC(C(=O)N1CCC(n2nccc2NC(=O)C2CC2)CC1)c1ccccc1 (stereo unspecified)	0	40.8	107.3	0	-
C(=N/Nc1nnc2c(n1)[nH]c1ccccc12)/c1cccnc1	-	-	-	0	-
CC1(C)CC(=O)C(N=Nc2cc(Cl)c(Cl)c(Cl)c2)=C(O)C1	0	0	0	0	0
O=C(Cc1cccs1)Nc1ccccc1NC(=O)Cc1cccs1	0	0	0	0	0
COc1ccc(C(=O)CCC(=O)N2CCN(c3ccccc3)CC2)cc1	0	0	0	0	0
CCOc1ccc(C2C(C(=O)c3ccco3)=C(O)C(=O)N2CCCn2ccnc2)cc1OC (stereo unspecified)	0	16	0	0	-
SMILES	LmPK inh	CHX counter	Shiga inhibitor	NS1 function inh	FBPA Giardia inh
C/C=C/c1ccc(OCCCn2cncn2)c(OC)c1	0	11	0	0	0
Cc1csc(NC(=O)c2ccoc2C)n1	16µM	49	64	0	0
CC1CCN(C(=O)CN(c2ccc3c(c2)OCCO3)S(=O)(=O)c2ccccc2)CC1	0	36	54	0	0
CN(CCC(=O)Nc1ccc2c(c1)OCO2)Cc1ccccc1	0	0	0	0	0
C/C(N)=C(/C#N)C(=O)CSc1nc2cc(Cl)ccc2s1	0	24	+	0	0
COCCn1c(=O)c(-c2cc(F)cc(F)c2)nc2cnc(Oc3cccc(Cl)c3)nc21	-	-	-	-	0
CCCOc1ccccc1/C=N/Nc1ccnc(=O)[nH]1	0	0	0	0	0
CC1CCN(C(=O)c2cc3ccccc3o2)CC1	0	56	76	0	0
CCOc1cc(/C=C(\C#N)C(=O)Nc2ccccn2)ccc1O	0	12.8	0	0	?
O=C(c1cc(-c2ccccc2)on1)N1CCCC1	0	30.1	148.8	0	0
Cc1nn(Cc2noc(C(=O)NCc3ccc4c(c3)OCO4)n2)c(C)c1Br	0	0	0	0	0
COCCCNC(=O)CCCN1C(=O)c2cccnc2Sc2ccccc21	0	0	0	0	0
CCCCc1nc2c(c3c1C[C@H](C)OC3)CN(S(=O)(=O)c1ccc(NC(C)=O)cc1)CC2	0[11.5 µM]	-	-	-	0[12.9 µM]
O=C(CCc1nnc(-c2ccc(-c3ccccc3)cc2)o1)NCCc1ccccn1	0	17.8	0	0	0
COc1ccc(N(CC(=O)N2CCN(c3cccc(C)c3C)CC2)S(=O)(=O)c2c(C)noc2C)cc1	0	0	0	0	-
CN(C)c1ncc2ncc(=O)n(Cc3ccc(F)cc3)c2n1	-	-	-	-	0
O=C(NCC(=O)N1CCOCC1)c1ccccc1	0	14.5	55.0	0	0
CC(=O)c1ccc(NC(=O)CN2CCCC2)cc1	0	27	28	0	0
c1ccc(CSc2ccc(-c3cccnc3)nn2)cc1	0	32	98	-	0
